Results reported in PubChem BioAssay AID434959 (Broad Institute, 2010).
The whole screen tested about 30,000 compounds, of which about 110 (0.37%) were called active. For the sample, actives were picked, then their nearest neighbours and some compounds at random. Unmarked numbers belong to inactive results.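 Rule for the calls: active = delta delta Cp rounded down to an integer at or above 3, about 3 SD of DMSO wells; inactive = the rest.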

Assay: YB-1 transcript reduction by qRT-PCR – cell-based, fluorescence, primary screen (AID 434959);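 note: higher means less YB-1 transcript or more CDIP transcript relative to DMSO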
Details: U2OS, qRT-PCR YB-1 vs CDIP delta delta Cp, 16 h; stronger effect = higher value; zero = DMSO, each unit about twofold

Going from `C[C@H]1CN([C@@H](C)CO)C(=O)c2cc(NS(=O)(=O)c3cccs3)ccc2O[C@@H]1CN(C)C(=O)Nc1cccc2ccccc12` to `Cc1noc(C)c1S(=O)(=O)Nc1ccc2c(c1)C(=O)N([C@@H](C)CO)C[C@@H](C)[C@H](CN(C)C(=O)Nc1cccc3ccccc13)O2`, the delta Cp (YB-1 minus CDIP) rises from -0.308 to 0.0124.

Going from `Cc1noc(C)c1S(=O)(=O)N(C)C[C@H]1OCCCC[C@@H](C)Oc2ccc(NC(=O)C3CCCCC3)cc2C(=O)N([C@H](C)CO)C[C@@H]1C` to `C[C@@H]1CN([C@@H](C)CO)C(=O)Cc2cc(NC(=O)C3CC3)ccc2O[C@@H]1CN(C)S(C)(=O)=O`, the delta Cp (YB-1 minus CDIP) falls from 0.386 to 0.012.

Going from `C[C@H](CO)N1C[C@H](C)[C@H](CN(C)S(C)(=O)=O)Oc2ncc(C#CCN(C)C)cc2C1=O` to `COc1ccc(-c2cnc3c(c2)C(=O)N([C@H](C)CO)C[C@H](C)[C@H](CN(C)S(=O)(=O)c2ccccc2)O3)cc1`, the delta Cp (YB-1 minus CDIP) rises from 0.217 to 0.828.

First: NCCCC[C@@H]1NC(=O)[C@@H]2C[C@H](C(=O)NCc3ccc(F)cc3)[C@H](c3ccc(O)cc3)N2C1=O
Second: C[C@@H]1CN([C@H](C)CO)C(=O)c2cc(NC(=O)CCCN(C)C)ccc2O[C@H]1CN(C)Cc1ccc(C(=O)O)cc1
The delta Cp (YB-1 minus CDIP) of the first is higher: 0.142 for the first, -0.213 for the second.

Going from `C[C@H](CO)N1C[C@H](C)[C@H](CN(C)S(=O)(=O)c2cccs2)Oc2ccc(NS(=O)(=O)c3ccccc3)cc2C1=O` to `Cc1ccc(S(=O)(=O)Nc2cccc3c2O[C@@H](CN(C)S(=O)(=O)c2cccs2)[C@@H](C)CN([C@@H](C)CO)C3=O)cc1`, the delta Cp (YB-1 minus CDIP) rises from -0.379 to -0.365.

First: C=C(CC/C=C(\C)C(=O)O)C1(O)CC=C(C)CC1 (stereo unspecified)
Second: C[C@]12C=CC(=O)C=C1CC[C@@H]1[C@@H]2C(=O)C[C@@]2(C)[C@H]1CC[C@]2(O)C(=O)CO
The delta Cp (YB-1 minus CDIP) of the first is lower: -0.182 for the first, 1.09 for the second.

Compared with `C[C@@H]1CN([C@H](C)CO)C(=O)Cc2cc(NS(=O)(=O)c3cccs3)ccc2O[C@H]1CN(C)C(=O)Nc1ccc2c(c1)OCO2`, `C[C@H]1CN([C@@H](C)CO)C(=O)Cc2cc(NS(=O)(=O)c3cccs3)ccc2O[C@H]1CN(C)Cc1ccncc1` is higher in delta Cp (YB-1 minus CDIP): 0.417 for the first, 0.635 for the second.

First: Cc1noc(C)c1NC(=O)Nc1ccc2c(c1)C(=O)N([C@H](C)CO)C[C@H](C)[C@H](CN(C)Cc1ccc(-c3ccccc3)cc1)O2
Second: Cc1noc(C)c1NC(=O)Nc1ccc2c(c1)CC(=O)N([C@H](C)CO)C[C@@H](C)[C@@H](CN(C)Cc1ccncc1)O2
The delta Cp (YB-1 minus CDIP) of the first is higher: 0.364 for the first, -0.309 for the second.

Compared with `O=C(O)CCCCCC(=O)N/N=C/c1ccco1`, `O=C(O)CCCCCCC(=O)N/N=C/c1cccs1` is lower in delta Cp (YB-1 minus CDIP): 0.15 for the first, -0.0775 for the second.

Compared with `COc1ccc(S(=O)(=O)N(C)C[C@H]2Oc3c(NC(=O)NC4CCCCC4)cccc3C(=O)N([C@@H](C)CO)C[C@@H]2C)cc1`, `C[C@H]1CN([C@@H](C)CO)C(=O)c2cccc(NC(=O)c3cnccn3)c2O[C@H]1CN(C)S(=O)(=O)c1cn(C)cn1` is lower in delta Cp (YB-1 minus CDIP): -0.0504 for the first, -0.0985 for the second.

Going from `C[C@H]1CN([C@@H](C)CO)C(=O)Cc2cc(NC(=O)Cn3cnnn3)ccc2O[C@H]1CN(C)Cc1ccc(C(=O)O)cc1` to `COc1ccc(CN(C)C[C@H]2Oc3ccc(NC(=O)Cn4cnnn4)cc3CC(=O)N([C@@H](C)CO)C[C@@H]2C)cc1`, the delta Cp (YB-1 minus CDIP) falls from -0.00589 to -0.171.

Compared with `C[C@@H]1CN([C@H](C)CO)C(=O)Cc2cc(N(C)C)ccc2O[C@H]1CN(C)C(=O)NC1CCCCC1`, `C[C@@H]1CN([C@@H](C)CO)C(=O)Cc2cc(NC(=O)Nc3cccc4ccccc34)ccc2O[C@@H]1CN(C)CC1CCCCC1` is higher in delta Cp (YB-1 minus CDIP): -0.109 for the first, 0.088 for the second.

Compared with `C[C@H](CO)N1C[C@H](C)[C@H](CN(C)S(=O)(=O)c2ccccc2C#N)OCc2cn(nn2)CCCC1=O`, `C[C@H]1CN([C@@H](C)CO)C(=O)CCCn2cc(nn2)CO[C@H]1CN(C)S(=O)(=O)c1ccc2ccccc2c1` is higher in delta Cp (YB-1 minus CDIP): -0.329 for the first, 0.00166 for the second.

First: C[C@@H]1CN([C@@H](C)CO)C(=O)Cc2cc(NC(=O)Cc3ccccc3)ccc2O[C@@H]1CN(C)Cc1ccc(Oc2ccccc2)cc1
Second: C[C@@H]1CN([C@@H](C)CO)C(=O)Cc2cc(NC(=O)Nc3ccccc3)ccc2O[C@@H]1CN(C)S(=O)(=O)c1ccc(F)cc1
The delta Cp (YB-1 minus CDIP) of the first is lower: -0.162 for the first, -0.00869 for the second.

First: C[C@@H]1CN([C@H](C)CO)C(=O)CCCn2cc(nn2)CO[C@H]1CN(C)S(=O)(=O)c1ccc(Oc2ccccc2)nc1
Second: C[C@@H]1CN([C@H](C)CO)C(=O)CCCn2cc(nn2)CO[C@@H]1CN(C)C(=O)Nc1ccc(-c2cccs2)cc1
The delta Cp (YB-1 minus CDIP) of the first is higher: -0.176 for the first, -0.273 for the second.

Going from `CC1(C)C2CC[C@]3(C)C(C(=O)C=C4[C@@H]5C[C@@](C)(C(=O)O)CC[C@]5(C)CC[C@]43C)[C@@]2(C)CC[C@@H]1O` (stereo partly specified) to `C[C@H](CO)N1C[C@H](C)[C@H](CN(C)S(=O)(=O)c2cccc(F)c2)OCc2cnnn2CCCC1=O`, the delta Cp (YB-1 minus CDIP) rises from 0.127 to 0.303.

Compared with `COc1cc(O[C@@H]2O[C@H](CO[C@H]3OC[C@](O)(COC(=O)c4ccc(O)c(OC)c4)[C@H]3O)[C@@H](O)[C@H](O)[C@H]2O)ccc1O`, `COc1ccc(NC(=O)N(C)C[C@@H]2Oc3c(NC(=O)c4ccc(-c5nccs5)cc4)cccc3C(=O)N([C@H](C)CO)C[C@@H]2C)cc1` is lower in delta Cp (YB-1 minus CDIP): 0.323 for the first, -0.282 for the second.

First: Cc1ccc(S(=O)(=O)Nc2cccc3c2O[C@@H](CN(C)S(=O)(=O)c2c(C)noc2C)[C@@H](C)CN([C@H](C)CO)C3=O)cc1
Second: COc1ccc(S(=O)(=O)N(C)C[C@H]2Oc3ccc(NC(=O)Nc4c(C)noc4C)cc3CC(=O)N([C@@H](C)CO)C[C@H]2C)cc1
The delta Cp (YB-1 minus CDIP) of the first is lower: -0.382 for the first, -0.281 for the second.

Going from `Nn1c(C(=O)N2CCCC2)nc2ccccc2c1=O` to `O=C(N/N=C/[C@H](O)[C@@H](O)[C@H](O)[C@H](O)CO)c1ccccc1O`, the delta Cp (YB-1 minus CDIP) falls from 0.192 to 0.111.

First: CCOC(=O)c1cnn2c(C(F)(F)F)cc(C)nc12
Second: C[C@@H]1CN([C@H](C)CO)C(=O)c2cccc(NS(=O)(=O)c3ccc(F)cc3)c2O[C@@H]1CN(C)C(=O)Nc1ccc(C(F)(F)F)cc1
The delta Cp (YB-1 minus CDIP) of the first is lower: -0.121 for the first, -0.00681 for the second.

Going from `COC(=O)CCCCCCC(=O)N/N=C/c1ccc(O)c(O)c1O` to `COc1cc(/C=N\NC(=O)CCCCCCC(=O)NO)c(Br)cc1O`, the delta Cp (YB-1 minus CDIP) falls from -0.105 to -0.218.

Compared with `CC(C)(C)OC(=O)Nc1cccc(/C=N/NC(=O)CCCCCC(=O)Nc2ccccc2O)c1`, `O=C(CCCCC(=O)N/N=C/c1ccc(C(F)(F)F)cc1)NO` is higher in delta Cp (YB-1 minus CDIP): -0.601 for the first, 0.349 for the second.

First: C[C@H]1CN([C@@H](C)CO)C(=O)c2cccc(NC(=O)Nc3ccc(F)cc3)c2O[C@@H]1CN(C)C(=O)Nc1ccc2c(c1)OCO2
Second: C[C@@H]1CN([C@H](C)CO)C(=O)c2cccc(NC(=O)Nc3ccc4c(c3)OCO4)c2O[C@@H]1CN(C)Cc1ccccc1
The delta Cp (YB-1 minus CDIP) of the first is higher: 1.42 for the first, -0.407 for the second.

First: C[C@H](CO)N1C[C@H](C)[C@@H](CN(C)Cc2ccc3c(c2)OCO3)OCc2cnnn2CCCC1=O
Second: C[C@@H]1CN([C@H](C)CO)C(=O)c2cccc(NC(=O)c3ccncc3)c2O[C@@H]1CN(C)C
The delta Cp (YB-1 minus CDIP) of the first is higher: -0.135 for the first, -0.219 for the second.

First: COc1cccc(-c2cnc3c(c2)C(=O)N([C@H](C)CO)C[C@H](C)[C@H](CN(C)S(=O)(=O)c2cccc(F)c2)O3)c1
Second: Cc1ncc(CO)c(/C=N/NC(=O)c2ccc(C(=O)NO)cc2)c1O
The delta Cp (YB-1 minus CDIP) of the first is lower: -0.156 for the first, 0.181 for the second.

With `NC(=S)c1cnn2c(C(F)(F)F)cc(C(F)(F)F)nc12` the delta Cp (YB-1 minus CDIP) was 9.53 (active).
